7 compounds from PubChem BioAssay (EPA / NIEHS) can be followed below.

The structures appear in SMILES notation. Calls of active or inactive are those of the source. Rule for the calls: active = hit-call score of the fitted dose curve at least 0.9, where 1 is the maximum; inactive = score below 0.9.

Read-out in assay [1]: Human Leukocyte Antigen - DR isotype (HLADR), HLA-DRA (gene 3122)
Put plainly: BSK_BE3C_HLADR: BioMAP Diversity Plus: BE3C Assay for Human Leukocyte Antigen - DR isotype (HLADR) Biomarker Activity (AID 2283032). The note with it: primary human bronchial epithelial cells; actives raise or lower the signal. An outline of the steps:
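Cell-surface HLA-DR ELISA readout at 24 h after dosing in the BE3C primary human lung bronchial epithelial system; gain or loss of signal against DMSO, with parallel sulforhodamine B staining of total protein for overt cytotoxicity.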

Read-out in assay [2]: Vascular cell adhesion molecule 1 (VCAM1), VCAM1 (gene 7412)
Kind of assay: BSK_4H_VCAM1: BioMAP Diversity Plus: 4H Assay for Vascular cell adhesion molecule 1 (VCAM1) Biomarker Activity (AID 2283033).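 Note: cell-surface VCAM-1 protein measured by ELISA.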 As to conditions: primary human endothelial cells (HUVEC); actives raise or lower the signal. An outline of the steps:
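VCAM-1 ELISA read 24 h after chemical dosing of HUVEC in the BioMAP 4H system, with gain or loss of signal fitted relative to DMSO. Parallel SRB staining (560 nm) checked overt cytotoxicity.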

Read-out in assay [3]: Interferon-gamma inducible Protein 10 (IP10), CXCL10 (gene 3627)
Put plainly: BSK_BE3C_IP10: BioMAP Diversity Plus: BE3C Assay for Interferon-gamma inducible Protein 10 (IP10) Biomarker Activity (AID 2283034). The note with it: primary human bronchial epithelial cells; actives raise or lower the signal. An outline of the steps:
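IP-10 quantified by ELISA in human primary bronchial epithelial cell cultures at 24 hours post-dosing. Gain or loss of signal fitted relative to DMSO; parallel SRB staining assessed overt cytotoxicity.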

Read-out in assay [4]: Monokine induced gamma interferon (MIG), CXCL9 (gene 4283)
Kind of assay: BSK_BE3C_MIG: BioMAP Diversity Plus: BE3C Assay for Monokine induced gamma interferon (MIG) Biomarker Activity (AID 2283035). As to conditions: primary human bronchial epithelial cells; actives raise or lower the signal. The gist of the method:
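ELISA quantified MIG after 24 h exposure of primary bronchial epithelial cultures, analysed in both directions relative to DMSO. Cytotoxicity tracked in parallel cultures by sulforhodamine B staining.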

Read-out in assay [5]: Transforming growth factor beta 1 (TGFb1), TGFB1 (gene 7040)
Kind of assay: BSK_BE3C_TGFb1: BioMAP Diversity Plus: BE3C Assay for Transforming growth factor beta 1 (TGFb1) Biomarker Activity (AID 2283036;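 note: TGF-b1 protein level measured by ELISA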). As to conditions: primary human bronchial epithelial cells; actives raise or lower the signal. An outline of the steps: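 ELISA readout of TGF-b1 from human lung bronchial epithelial primary cells, taken 24 h post-treatment. Gain or loss of signal fitted relative to DMSO baseline, with parallel SRB staining for overt cytotoxicity.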

Read-out in assay [6]: Plasminogen activator inhibitor-1 (PAI1), SERPINE1 (gene 5054)
Put plainly: BSK_BE3C_PAI1: BioMAP Diversity Plus: BE3C Assay for Plasminogen activator inhibitor-1 (PAI1) Biomarker Activity (AID 2283037). As to conditions: primary human bronchial epithelial cells; actives raise or lower the signal. An outline of the steps:
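PAI-1 was measured by ELISA in human primary bronchial epithelial cultures 24 h after chemical dosing, with cytotoxicity checked by SRB total-protein staining in parallel cultures. Activity was fitted in both directions relative to DMSO.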

Read-out in assay [7]: urokinase plasminogen activator (uPA), PLAU (gene 5328)
Put plainly: BSK_BE3C_uPA: BioMAP Diversity Plus: BE3C Assay for urokinase plasminogen activator (uPA) Biomarker Activity (AID 2283038).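 Note: uPA protein level quantified by ELISA in cell cultures; uPA read one day after compound addition.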 The note with it: primary human bronchial epithelial cells; actives raise or lower the signal. An outline of the steps:
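ELISA for uPA on human primary bronchial epithelial cultures 24 h post-treatment, gain or loss against DMSO. Parallel SRB staining (0.1% after 10% TCA fixation, 560 nm) assessed overt cytotoxicity.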

Read-out in assay [8]: Urokinase-type plasminogen activator receptor (uPAR), PLAUR (gene 5329)
Put plainly: BSK_BE3C_uPAR: BioMAP Diversity Plus: BE3C Assay for Urokinase-type plasminogen activator receptor (uPAR) Biomarker Activity (AID 2283039).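 Note: cells exposed to compound for one day before measurement.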 As to conditions: primary human bronchial epithelial cells; actives raise or lower the signal. An outline of the steps:
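uPAR levels were measured by ELISA after 24 h compound treatment of primary human bronchial epithelial cells, fitted in both directions relative to DMSO. Parallel SRB staining served as the cytotoxicity read-out.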

Read-out in assay [9]: Interleukin-6 (IL6), IL6 (gene 3569)
Kind of assay: BSK_CASM3C_IL6: BioMAP Diversity Plus: CASM3C Assay for Interleukin-6 (IL6) Biomarker Activity for (AID 2283040). As to conditions: primary human coronary artery smooth muscle cells; actives raise or lower the signal.

Read-out in assay [10]: Tissue plasminogen activator (tPA), PLAT (gene 5327)
Put plainly: BSK_BE3C_tPA: BioMAP Diversity Plus: BE3C Assay for Tissue plasminogen activator (tPA) Biomarker Activity (AID 2283041).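 Note: tPA level quantified by ELISA one day after compound addition.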 The note with it: primary human bronchial epithelial cells; actives raise or lower the signal. The gist of the method:
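tPA measured by ELISA 24 h after dosing human primary bronchial epithelial cells (BE3C system). Changes in either direction were fitted against DMSO. Parallel cultures were stained with SRB to flag overt cytotoxicity.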

Read-out in assay [11]: Interleukin-8 (IL8), CXCL8 (gene 3576)
Put plainly: BSK_CASM3C_IL8: BioMAP Diversity Plus: CASM3C Assay for Interleukin-8 (IL8) Biomarker Activity (AID 2283042).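 Note: IL-8 protein level quantified by ELISA.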 As to conditions: primary human coronary artery smooth muscle cells; actives raise or lower the signal.

Read-out in assay [12]: Human Leukocyte Antigen - DR isotype (HLADR), HLA-DRA (gene 3122)
Put plainly: BSK_CASM3C_HLADR: BioMAP Diversity Plus: CASM3C Assay for Human Leukocyte Antigen - DR isotype (HLADR) Biomarker Activity (AID 2283043).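 Note: cell-surface HLA-DR protein level quantified by ELISA.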 The note with it: primary human coronary artery smooth muscle cells; actives raise or lower the signal.

Read-out in assay [13]: Macrophage colony-stimulating factor (MCSF), CSF1 (gene 1435)
Kind of assay: BSK_CASM3C_MCSF: BioMAP Diversity Plus: CASM3C Assay for Macrophage colony-stimulating factor (MCSF) Biomarker Activity (AID 2283044).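 Note: M-CSF protein amount quantified by ELISA after 24 h exposure.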 The note with it: primary human coronary artery smooth muscle cells; actives raise or lower the signal.

Read-out in assay [14]: Low-density lipoprotein receptor (LDLR), LDLR (gene 3949)
Put plainly: BSK_CASM3C_LDLR: BioMAP Diversity Plus: CASM3C Assay for Low-density lipoprotein receptor (LDLR) Biomarker Activity (AID 2283045).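 Note: LDLR protein level on the cell surface quantified by ELISA.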 The note with it: primary human coronary artery smooth muscle cells; actives raise or lower the signal.

Read-out in assay [15]: Monocyte Chemoattractant Protein-1 (MCP1), CCL2 (gene 6347)
Kind of assay: BSK_CASM3C_MCP1: BioMAP Diversity Plus: CASM3C Assay for Monocyte Chemoattractant Protein-1 (MCP1) Biomarker Activity (AID 2283046).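 Note: MCP-1 level quantified by ELISA 24 h after dosing.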 As to conditions: primary human coronary artery smooth muscle cells; actives raise or lower the signal.

The nature of assay [16]: BSK_CASM3C_Proliferation: Cell Proliferation Assessment in the BioMAP Diversity Plus: CASM3C Assay (AID 2283047).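 Note: sulforhodamine B total protein stain as relative cell number at 560 nm; sub-confluent cells exposed 48 h before staining; fitted both ways against DMSO so gain or loss of cell number.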 As to conditions: primary human coronary artery smooth muscle cells.
Read-out in assay [17]: Monokine induced gamma interferon (MIG), CXCL9 (gene 4283)
Put plainly: BSK_CASM3C_MIG: BioMAP Diversity Plus: CASM3C Assay for Monokine induced gamma interferon (MIG) Biomarker Activity (AID 2283048).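 Note: MIG protein level measured by ELISA.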 The note with it: primary human coronary artery smooth muscle cells; actives raise or lower the signal.

Read-out in assay [18]: serum amyloid A (SAA), SAA1 (gene 6288)
Put plainly: BSK_CASM3C_SAA: BioMAP Diversity Plus: CASM3C Assay for serum amyloid A (SAA) Biomarker Activity (AID 2283049).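 Note: SAA protein level quantified by ELISA.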 As to conditions: primary human coronary artery smooth muscle cells; actives raise or lower the signal.

A short description of assay [19]: BSK_CASM3C_SRB: Viability Assessment in the BioMAP Diversity Plus: CASM3C Assay (AID 2283050). As to conditions: primary human coronary artery smooth muscle cells.
Read-out in assay [20]: Thrombomodulin, THBD (gene 7056)
Put plainly: BSK_CASM3C_Thrombomodulin: BioMAP Diversity Plus: CASM3C Assay for Thrombomodulin Biomarker Activity (AID 2283051).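 Note: thrombomodulin protein level measured by ELISA 24 h after dosing.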 As to conditions: primary human coronary artery smooth muscle cells; actives raise or lower the signal.

For `OCC(CO)(CO)CO`, the result in [1], in assay [2], in assay [3], in [4], in assay [5] and in assay [6] was inactive. For the same compound, the result in assay [7], in [8], in assay [9], in assay [10], in assay [11] and in assay [12] was inactive. Also, the outcome in assay [13], in assay [14], in assay [15], in [16], in [17] and in [18] was inactive. Also, the result in [19] and in assay [20] was inactive.
For the compound `CC(C)CCCCCCOC(=O)C1CCCCC1C(=O)OCCCCCCC(C)C` (stereo not given), the outcome in assay [1], in assay [2], in assay [3], in assay [4], in assay [5] and in [6] was inactive. For the same compound, the result in assay [7], in assay [8], in assay [9], in assay [10], in assay [11] and in assay [12] was inactive. Further, the result in assay [13], in assay [14], in [15], in [16], in assay [17] and in assay [18] was inactive. The outcome in [19] and in [20] was inactive.
For `c1ccc2ncccc2c1`, the outcome in assay [1], in [2], in assay [3], in [4], in [5] and in [6] was inactive. In addition, the outcome in [7], in assay [8], in [9], in assay [10], in assay [11] and in assay [12] was inactive. Moreover, the outcome in assay [13], in assay [14], in assay [15], in assay [16], in assay [17] and in [18] was inactive. Moreover, the outcome in [19] and in assay [20] was inactive.
As to `NC(=O)N(O)[C@@H]1COc2cc(OCc3ccccc3)ccc21`, the outcome in assay [1], in assay [2], in [3], in [4], in [5] and in [6] was inactive. Besides, the outcome in [7], in [8], in assay [9], in assay [10], in assay [11] and in [12] was inactive. In addition, the result in assay [13], in [14], in [15], in [16], in [17] and in assay [18] was inactive. For the same compound, the outcome in [19] and in [20] was inactive.
The AC50 is the concentration at which the activity in the assay is half-maximal. As for `OCc1c[nH]c2ccccc12`, the AC50 is 3970 nM (active) in assay [1], 5950 nM (active) in assay [3], 71.6 nM (active) in assay [6] and 184 nM (active) in assay [20]. Also, the result in [2], in assay [4], in assay [5], in [7], in assay [8] and in assay [9] was inactive. In addition, the result in [10], in [11], in assay [12], in assay [13], in [14] and in assay [15] was inactive. Further, the outcome in assay [16], in [17], in [18] and in assay [19] was inactive.
Turning to `COc1cc2c(c(OC)c1OC)-c1ccc(OC)c(=O)cc1[C@@H](NC(C)=O)CC2`, the AC50 in [1] was 470 nM (active); in assay [6] it was 148 nM (active); in [9], 148 nM (active); in assay [12] it was 430 nM (active); in assay [16], 148 nM (active). The outcome in [2], in assay [3], in assay [4], in assay [5], in assay [7] and in [8] was inactive. Also, the outcome in assay [10], in assay [11], in assay [13], in assay [14], in assay [15] and in assay [17] was inactive. Further, the outcome in assay [18], in [19] and in [20] was inactive.
In the case of `C=CN1CCCC1=O`, the outcome in assay [1], in [2], in assay [3], in [4], in [5] and in [6] was inactive. In addition, the result in assay [7], in assay [8], in assay [9], in assay [10], in [11] and in [12] was inactive. Also, the outcome in assay [13], in assay [14], in assay [15], in assay [16], in assay [17] and in [18] was inactive. Besides, the result in [19] and in [20] was inactive.
